Assay results: PubChem BioAssay (NCI)
“And” between values parts separate entries of the source, which are not always exact repeats. Identical values can stand only once. Compounds without any hit were thinned out: in the full panel of roughly 83,000, 20% have a hit.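 Treatment: one concentration, 48 hours, 96-well format. Scoring: percent growth, with anything below 10 considered active.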 Values without a mark were called inactive. The source made the active and inactive calls.

Tested on: MDA-MB-468 breast
Test: NCI-60 one-dose screen, 48 h (100 = growth as untreated, 0 = no growth, -100 = all killed)
Conditions: 10 µM unless noted

Compound | growth
CN(C)c1ccc(C(=O)c2ccc(N(C)C)c(N)c2)cc1N | -20.9% (active)
COc1ccc(-c2cc(-c3ccc(OC)cc3)c3sc(=O)[nH]c3n2)cc1 | 96.4%
COc1ccc2nc3cc(Cl)ccc3c(NCCNc3c4ccc(Cl)cc4nc4ccc(OC)cc34)c2c1 | -69.8% (active)
N#Cc1ccc(/C=C/C(=O)c2ccccc2)cc1 | 43.5% and 48.9%
CCC(=O)Oc1cc(Cl)c(Cl)cc1Cl | 113%
COc1cc(/C=C\c2cc(/C=C\c3ccc(O)c(OC)c3)n(C(=O)CNc3ccc(Cl)cc3)n2)ccc1O | 1.63% (active)
NS(=O)(=O)c1ccc(-c2cc(-c3nnc(SCC(=O)Nc4ccc(C(=O)/C=C/c5ccc(Cl)cc5)cc4)n3-c3ccccc3)c3ccccc3n2)cc1 | 84.5%
O=c1[nH]c(=S)[nH]c2nc[nH]c12 | 100%
